# Results published in PMC11062922 (Nature Chemical Biology, 2023).
# Where two headings read alike, the source gives them in different places.
# How the values were obtained:
# Set-up in all cases: species or system human, MV4-11 + K-562 + COLO205 + SK-N-BE2 + OVCAR-8
# [1] = system: DYRK1A; conditions: read-out: apparent Kd, compound concentrations: 100 nM and 1000 nM (sheet 'Samples'), n = 1
# [2] = system: FLT3; conditions: read-out: apparent Kd; compound concentrations: 100 nM and 1000 nM (sheet 'Samples'), CATDS: 6.3899678732730503E-2; n = 1
# [3] = system: ACAD11; conditions: read-out: apparent Kd; compound concentrations: 100 nM and 1000 nM (sheet 'Samples'), CATDS: 2.6823851715364801E-2; n = 1
# [4] = system: ACVR1B; conditions: read-out: apparent Kd, compound concentrations: 100 nM and 1000 nM (sheet 'Samples'), n = 1
# [5] = system: ACVR1; conditions: read-out: apparent Kd, compound concentrations: 100 nM and 1000 nM (sheet 'Samples'), n = 1
# [6] = system: CDK16; conditions: read-out: apparent Kd, compound concentrations: 100 nM and 1000 nM (sheet 'Samples'), n = 1
# [7] = system: CDKL5; conditions: read-out: apparent Kd, compound concentrations: 100 nM and 1000 nM (sheet 'Samples'), n = 1
# [8] = system: GSK3A; conditions: read-out: apparent Kd, compound concentrations: 100 nM and 1000 nM (sheet 'Samples'), n = 1
# [9] = system: GSK3B; conditions: read-out: apparent Kd, compound concentrations: 100 nM and 1000 nM (sheet 'Samples'), n = 1
# [10] = system: MAP2K5; conditions: read-out: apparent Kd; compound concentrations: 100 nM and 1000 nM (sheet 'Samples'), CATDS: 2.4851428787040001E-2; n = 1
# [11] = system: ZAK; conditions: read-out: apparent Kd, compound concentrations: 100 nM and 1000 nM (sheet 'Samples'), n = 1
# [12] = system: CSK; conditions: read-out: apparent Kd; compound concentrations: 100 nM and 1000 nM (sheet 'Samples'), CATDS: 1.8899514592430999E-2; n = 1
# [13] = system: DDR1; conditions: read-out: apparent Kd, compound concentrations: 100 nM and 1000 nM (sheet 'Samples'), n = 1
# [14] = system: EGFR; conditions: read-out: apparent Kd; compound concentrations: 100 nM and 1000 nM (sheet 'Samples'), CATDS: 2.2005426873151199E-2; n = 1
# [15] = system: FRK; conditions: read-out: apparent Kd; compound concentrations: 100 nM and 1000 nM (sheet 'Samples'), CATDS: 2.08537323275855E-2; n = 1
# [16] = system: LYN; conditions: read-out: apparent Kd; compound concentrations: 100 nM and 1000 nM (sheet 'Samples'), CATDS: 2.0380924471609701E-2; n = 1
# [17] = system: SIK2; conditions: read-out: apparent Kd, compound concentrations: 100 nM and 1000 nM (sheet 'Samples'), n = 1
# [18] = system: SRC; conditions: read-out: apparent Kd, compound concentrations: 100 nM and 1000 nM (sheet 'Samples'), n = 1
# [19] = system: TNK2; conditions: read-out: apparent Kd; compound concentrations: 100 nM and 1000 nM (sheet 'Samples'), CATDS: 1.5113768238236E-2; n = 1
smiles,measurement,setting,value
O=C1N=C(NCCc2cccc(Cl)c2)S/C1=C\c1ccc2ncccc2c1 [RO4509201-000],potency estimated from few doses,[1]; CATDS: 6.6454923664205107E-2,945 nM
same,potency estimated from few doses,[2],1060 nM
COc1cccc(-n2ncc3c(N/N=C/c4ccc(C(=O)NCCN(C)C)cc4)ncnc32)c1.Cl [GW784307A],potency estimated from few doses,[3],1620 nM
same,potency estimated from few doses,[4]; CATDS: 4.53928679778344E-2,315 nM
same,potency estimated from few doses,[5]; CATDS: 0.29663347499665699,12.6 nM
same,potency estimated from few doses,[6]; CATDS: 2.5546052944154699E-2,2020 nM
same,potency estimated from few doses,[7]; CATDS: 0.115641908649272,49.3 nM
same,potency estimated from few doses,[8]; CATDS: 8.2277419546057398E-2,89 nM
same,potency estimated from few doses,[9]; CATDS: 7.3478066296280203E-2,110 nM
same,potency estimated from few doses,[10],2320 nM
same,potency estimated from few doses,[11]; CATDS: 3.20798372195591E-2,834 nM
COc1ccccc1CCNC1=NC(=O)/C(=C/c2ccc3ncccc3c2)S1 [RO4503316-000],potency estimated from few doses,[1]; CATDS: 0.20132255504791199,128 nM
CC(C)c1nc(-c2cccc(NS(=O)(=O)c3ccccc3)c2)c(-c2ccnc(Nc3ccc4c(c3)CN(C)CC4)n2)s1 [GSK1649598A],potency estimated from few doses,[4]; CATDS: 1.6553743316138101E-2,628 nM
same,potency estimated from few doses,[5]; CATDS: 1.3619919375172601E-2,1250 nM
same,potency estimated from few doses,[6]; CATDS: 3.5928247701673299E-2,112 nM
same,potency estimated from few doses,[7]; CATDS: 3.80366995063171E-2,101 nM
same,potency estimated from few doses,[12],433 nM
same,potency estimated from few doses,[13]; CATDS: 1.30172526981645E-2,1520 nM
same,potency estimated from few doses,[14],298 nM
same,potency estimated from few doses,[15],338 nM
same,potency estimated from few doses,[16],358 nM
same,potency estimated from few doses,[17]; CATDS: 1.6344481967555599E-2,653 nM
same,potency estimated from few doses,[18]; CATDS: 1.45663528778369E-2,960 nM
same,potency estimated from few doses,[19],842 nM
same,potency estimated from few doses,[11]; CATDS: 1.7977927791487699E-2,495 nM
Cn1cc(C2=C(c3cn(CCCO)c4ccccc34)C(=O)NC2=O)c2ccccc21 [RO0317377-000],potency estimated from few doses,[8]; CATDS: 0.248455440441466,311 nM
same,potency estimated from few doses,[9]; CATDS: 0.25409844627903599,301 nM
CN1C(=O)c2ccccc2N(C)c2nc(Nc3cnn(C4CCNCC4)c3)ncc21 [XMD-17-51],potency estimated from few doses,[4]; CATDS: 2.1196121470028601E-2,383 nM
same,potency estimated from few doses,[5]; CATDS: 1.6735726463305099E-2,805 nM
same,potency estimated from few doses,[13]; CATDS: 1.7451025116255701E-2,697 nM
same,potency estimated from few doses,[17]; CATDS: 2.05809527554131E-2,416 nM
same,potency estimated from few doses,[18]; CATDS: 1.6357706357996601E-2,875 nM
Cl.O=C1N=C(NCc2ccccn2)S/C1=C\c1ccc2ncccc2c1 [RO4874953-001],potency estimated from few doses,[1]; CATDS: 0.10050944146971801,893 nM
same,potency estimated from few doses,[8]; CATDS: 8.1690756727002906E-2,1370 nM
